For 11 compounds, Percent Effect results are on record in ChEMBL document CHEMBL3988442, “University of Dundee, Small-Polar-MMV Screening Library” (2021).

Molecules are shown by their SMILES. For some of these results: Entries with a potency or affinity are not part of this list.

Common to all, as to parameters: scale not given: direction of the effect not stated beside the values
Assay [1] has as its target Protein translocase subunit SecA (Escherichia coli (strain K12)) (UniProt P10408). Briefly: Assay to Identify E. coli SecA ATPase Inhibitors. Particulars: 30 µM. Type of assay: functional.
Assay [2] deals with T1, Ubiquitin-activating enzyme e1, putative (Leishmania donovani (strain BPK282A1)) (UniProt E9BSI1).
T1 sequence (whole entry): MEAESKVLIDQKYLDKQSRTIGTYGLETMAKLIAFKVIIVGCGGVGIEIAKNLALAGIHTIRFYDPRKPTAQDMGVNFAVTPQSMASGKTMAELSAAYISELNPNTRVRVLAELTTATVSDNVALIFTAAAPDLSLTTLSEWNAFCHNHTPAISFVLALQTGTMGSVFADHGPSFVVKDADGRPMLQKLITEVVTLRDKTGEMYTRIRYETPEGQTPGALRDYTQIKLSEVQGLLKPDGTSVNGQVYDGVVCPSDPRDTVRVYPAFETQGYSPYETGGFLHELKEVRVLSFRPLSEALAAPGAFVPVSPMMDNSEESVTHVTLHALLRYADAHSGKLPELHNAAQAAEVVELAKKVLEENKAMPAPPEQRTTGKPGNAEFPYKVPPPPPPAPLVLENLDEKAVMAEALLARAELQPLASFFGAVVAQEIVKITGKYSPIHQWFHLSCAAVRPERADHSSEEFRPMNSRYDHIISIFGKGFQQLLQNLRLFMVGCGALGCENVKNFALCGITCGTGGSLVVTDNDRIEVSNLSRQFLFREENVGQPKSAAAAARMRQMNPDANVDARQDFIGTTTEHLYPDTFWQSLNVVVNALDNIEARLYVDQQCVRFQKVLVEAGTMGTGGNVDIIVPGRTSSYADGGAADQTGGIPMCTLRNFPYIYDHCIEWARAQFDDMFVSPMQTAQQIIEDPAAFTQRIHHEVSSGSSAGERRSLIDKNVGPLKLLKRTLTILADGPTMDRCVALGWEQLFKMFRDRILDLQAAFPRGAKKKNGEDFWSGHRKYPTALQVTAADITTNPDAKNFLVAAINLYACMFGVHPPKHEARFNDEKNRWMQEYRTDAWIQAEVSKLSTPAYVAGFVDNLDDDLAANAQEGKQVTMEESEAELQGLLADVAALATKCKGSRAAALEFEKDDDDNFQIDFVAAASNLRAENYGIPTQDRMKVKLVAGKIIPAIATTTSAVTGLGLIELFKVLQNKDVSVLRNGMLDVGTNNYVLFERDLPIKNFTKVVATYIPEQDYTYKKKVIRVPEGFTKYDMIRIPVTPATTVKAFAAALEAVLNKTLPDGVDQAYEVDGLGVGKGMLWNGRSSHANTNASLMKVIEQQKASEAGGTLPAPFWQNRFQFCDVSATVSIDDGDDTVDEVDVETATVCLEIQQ
In words: Leishmania donovani Ubiquitin Activating Enzyme (LdE1). The following applies: 30 µM. Type of assay: functional.

In assay [3] the target is AMP-activated protein kinase, AMPK (Homo sapiens) (UniProt P54646+O43741+P54619+Q9UGJ0+Q9Y478+Q13131+Q9UGI9). Briefly: AMP-dependent Kinase enzyme assay. An in vitro enzyme assay that detects ADP turnover that is directly proportional to AMPK activity. This uses naive AMPK that is activated during the assay with MK-8722. It is filed as functional. Particulars: 30 µM.
The target of assay [4] is Sialic acid-binding Ig-like lectin 9 (Homo sapiens) (UniProt Q9Y336). Briefly: Hs-Siglec9 ALPHAscreen SOP 20170721. The following applies: 10 µM.
Assay [5] relates to Trypanosoma cruzi. In words: Trypanosoma cruzi phosphomannomutase and mannose-1-phosphate guanylyltransferase assay. The following applies: 10 µM. Type of assay: functional.
Assay [6] addresses T2, Arginase-2, mitochondrial (Homo sapiens) (UniProt P78540).
T2 sequence (whole entry): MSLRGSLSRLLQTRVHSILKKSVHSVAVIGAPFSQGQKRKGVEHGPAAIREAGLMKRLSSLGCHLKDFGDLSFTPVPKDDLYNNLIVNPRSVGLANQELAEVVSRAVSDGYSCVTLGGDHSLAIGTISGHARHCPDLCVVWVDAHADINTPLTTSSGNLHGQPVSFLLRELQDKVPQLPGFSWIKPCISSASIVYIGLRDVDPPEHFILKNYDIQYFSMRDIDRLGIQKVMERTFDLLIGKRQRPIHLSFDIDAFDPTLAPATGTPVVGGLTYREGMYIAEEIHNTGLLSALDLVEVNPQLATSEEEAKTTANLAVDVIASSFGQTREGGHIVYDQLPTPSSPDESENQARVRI
In words: in vitro enzyme assay to detect the production of urea directly proportional to the activity of Arginase II. Further: in the data most compounds retested in dose-response had high values. The following applies: 33.3 µM. It is filed as functional.

The target of assay [7] is T3, Proteasome subunit beta (Trypanosoma cruzi) (UniProt O96673).
T3 sequence (whole entry): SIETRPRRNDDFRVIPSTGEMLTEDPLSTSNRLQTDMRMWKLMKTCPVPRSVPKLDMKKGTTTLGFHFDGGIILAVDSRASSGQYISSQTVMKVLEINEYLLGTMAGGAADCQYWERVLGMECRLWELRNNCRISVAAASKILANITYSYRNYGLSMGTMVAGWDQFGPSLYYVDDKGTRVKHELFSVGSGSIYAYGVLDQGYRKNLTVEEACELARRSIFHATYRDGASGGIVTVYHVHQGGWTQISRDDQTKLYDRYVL
In words: Trypanosoma cruzi proteasome chymotrypsin-like activity (TcProtChymo) assay. Further: in the data most compounds retested in dose-response had high values. Type of assay: functional. Particulars: 9.37 µM.

For assay [8], the species on record is Homo sapiens. In words: To identify inhibition of the IFN signalling (Jak-Stat) pathway via expression of an eGFP reporter gene under the control of an IFN-stimulated response element (ISRE) containing MxA promoter. It is filed as functional. Particulars: 30 µM. On the technique in general: Reporter assays use an easily measured gene product as a stand-in for the process of interest.

Assay [9] concerns the target T4, Tyrosyl-tRNA synthetase, putative (Trypanosoma cruzi (strain CL Brener)) (UniProt Q4DSP6).
T4 sequence (whole entry): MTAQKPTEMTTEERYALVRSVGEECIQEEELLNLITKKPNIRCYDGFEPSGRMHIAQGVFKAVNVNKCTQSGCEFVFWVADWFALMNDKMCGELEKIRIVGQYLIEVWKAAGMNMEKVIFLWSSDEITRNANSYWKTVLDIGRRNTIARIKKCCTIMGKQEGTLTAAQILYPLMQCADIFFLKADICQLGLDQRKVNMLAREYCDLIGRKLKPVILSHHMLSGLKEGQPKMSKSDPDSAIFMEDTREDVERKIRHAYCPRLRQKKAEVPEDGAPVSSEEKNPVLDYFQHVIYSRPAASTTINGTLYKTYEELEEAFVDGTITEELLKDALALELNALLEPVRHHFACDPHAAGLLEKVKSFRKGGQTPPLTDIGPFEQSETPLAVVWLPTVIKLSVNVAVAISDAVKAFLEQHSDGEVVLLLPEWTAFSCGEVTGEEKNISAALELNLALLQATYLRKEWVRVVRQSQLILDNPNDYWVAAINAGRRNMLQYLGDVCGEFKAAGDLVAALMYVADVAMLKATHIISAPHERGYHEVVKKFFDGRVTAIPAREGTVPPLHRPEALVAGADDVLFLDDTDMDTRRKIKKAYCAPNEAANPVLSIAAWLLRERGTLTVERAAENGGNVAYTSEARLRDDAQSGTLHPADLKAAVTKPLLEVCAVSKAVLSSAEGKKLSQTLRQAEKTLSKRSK
Briefly: Trypanosoma cruzi tyrosyl tRNA synthetase (TcYRS) _High Tyrosine SOP. Further: in the data most compounds retested in dose-response had high values. Type of assay: functional. Particulars: 30 µM.

Assay [10] deals with T4, Tyrosyl-tRNA synthetase, putative (Trypanosoma cruzi (strain CL Brener)). Briefly: Trypanosoma cruzi tyrosyl tRNA synthetase (TcYRS) SOP. Particulars: 30 µM. Type of assay: functional.
For assay [11], the target named is Chromo domain-containing protein 1 (Saccharomyces cerevisiae (strain ATCC 204508 / S288c) (Baker's yeast)) (UniProt P32657). In words: ScCHD-1 Enzyme Inhibition Assay. Further: in the data most compounds retested in dose-response had high values. Particulars: 30 µM. It is filed as functional.
Chromo domain-containing protein 1 (Saccharomyces cerevisiae (strain ATCC 204508 / S288c) (Baker's yeast)), sequence (P32657 whole entry, the tested form may be a part): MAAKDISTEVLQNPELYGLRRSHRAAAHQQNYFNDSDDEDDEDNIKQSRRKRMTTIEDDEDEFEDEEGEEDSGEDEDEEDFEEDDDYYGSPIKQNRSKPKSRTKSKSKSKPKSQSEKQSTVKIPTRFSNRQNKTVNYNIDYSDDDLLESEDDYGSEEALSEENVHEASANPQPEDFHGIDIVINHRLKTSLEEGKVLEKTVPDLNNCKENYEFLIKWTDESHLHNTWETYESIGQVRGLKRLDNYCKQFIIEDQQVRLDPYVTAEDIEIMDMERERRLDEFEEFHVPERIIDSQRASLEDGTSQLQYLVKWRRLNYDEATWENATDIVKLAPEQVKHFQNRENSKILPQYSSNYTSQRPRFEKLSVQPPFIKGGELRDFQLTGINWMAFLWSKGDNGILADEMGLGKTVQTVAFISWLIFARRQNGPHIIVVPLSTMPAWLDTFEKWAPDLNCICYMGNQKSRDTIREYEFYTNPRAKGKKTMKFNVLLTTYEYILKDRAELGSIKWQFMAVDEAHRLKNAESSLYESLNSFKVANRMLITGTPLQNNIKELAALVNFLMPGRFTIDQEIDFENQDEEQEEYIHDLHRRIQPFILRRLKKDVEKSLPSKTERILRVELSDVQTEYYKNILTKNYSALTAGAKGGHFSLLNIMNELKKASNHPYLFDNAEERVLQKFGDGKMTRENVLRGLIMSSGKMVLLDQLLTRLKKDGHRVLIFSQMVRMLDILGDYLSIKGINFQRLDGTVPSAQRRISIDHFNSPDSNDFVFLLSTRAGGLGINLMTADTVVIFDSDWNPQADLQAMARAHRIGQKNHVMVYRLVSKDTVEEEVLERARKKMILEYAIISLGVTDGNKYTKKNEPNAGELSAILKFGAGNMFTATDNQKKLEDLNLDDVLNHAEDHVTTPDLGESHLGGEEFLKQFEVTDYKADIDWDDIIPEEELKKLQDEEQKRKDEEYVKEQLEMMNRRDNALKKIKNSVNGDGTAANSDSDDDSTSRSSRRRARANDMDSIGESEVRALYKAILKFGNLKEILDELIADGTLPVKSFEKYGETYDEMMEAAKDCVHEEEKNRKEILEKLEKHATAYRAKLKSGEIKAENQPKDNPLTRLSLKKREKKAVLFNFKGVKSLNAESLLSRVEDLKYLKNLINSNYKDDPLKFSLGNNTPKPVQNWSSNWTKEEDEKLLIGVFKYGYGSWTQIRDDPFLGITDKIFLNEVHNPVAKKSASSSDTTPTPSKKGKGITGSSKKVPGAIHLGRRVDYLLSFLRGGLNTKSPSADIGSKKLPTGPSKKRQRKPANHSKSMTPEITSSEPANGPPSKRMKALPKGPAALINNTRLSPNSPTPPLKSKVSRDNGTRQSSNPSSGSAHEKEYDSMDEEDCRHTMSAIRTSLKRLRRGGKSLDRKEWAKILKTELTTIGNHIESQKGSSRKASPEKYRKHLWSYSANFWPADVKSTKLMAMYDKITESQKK

Protein translocase subunit SecA (Escherichia coli (strain K12)), sequence (P10408 whole entry): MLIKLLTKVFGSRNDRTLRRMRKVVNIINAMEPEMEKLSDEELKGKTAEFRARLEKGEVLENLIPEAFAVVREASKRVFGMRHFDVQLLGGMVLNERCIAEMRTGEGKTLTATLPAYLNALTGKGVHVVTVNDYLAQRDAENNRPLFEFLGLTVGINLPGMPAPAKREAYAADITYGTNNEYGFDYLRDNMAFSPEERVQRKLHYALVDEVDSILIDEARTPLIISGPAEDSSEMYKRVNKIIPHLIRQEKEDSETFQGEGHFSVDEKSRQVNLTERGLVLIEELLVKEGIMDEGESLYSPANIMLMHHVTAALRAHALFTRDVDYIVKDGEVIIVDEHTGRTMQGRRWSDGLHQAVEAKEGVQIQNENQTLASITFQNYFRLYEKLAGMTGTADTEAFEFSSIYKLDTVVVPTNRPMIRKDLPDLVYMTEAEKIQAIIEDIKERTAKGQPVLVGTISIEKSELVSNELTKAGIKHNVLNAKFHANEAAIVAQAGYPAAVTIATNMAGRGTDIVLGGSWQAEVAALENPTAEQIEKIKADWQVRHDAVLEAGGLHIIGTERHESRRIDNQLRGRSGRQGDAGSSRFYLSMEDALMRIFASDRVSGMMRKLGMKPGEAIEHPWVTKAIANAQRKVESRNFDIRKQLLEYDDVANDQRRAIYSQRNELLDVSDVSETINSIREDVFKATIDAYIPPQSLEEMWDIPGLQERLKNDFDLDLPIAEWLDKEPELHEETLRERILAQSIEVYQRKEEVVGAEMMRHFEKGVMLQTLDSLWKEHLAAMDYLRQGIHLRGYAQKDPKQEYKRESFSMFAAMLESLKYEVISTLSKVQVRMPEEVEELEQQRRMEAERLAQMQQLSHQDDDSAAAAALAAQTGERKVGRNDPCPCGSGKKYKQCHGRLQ
Sialic acid-binding Ig-like lectin 9 (Homo sapiens), sequence (Q9Y336 whole entry): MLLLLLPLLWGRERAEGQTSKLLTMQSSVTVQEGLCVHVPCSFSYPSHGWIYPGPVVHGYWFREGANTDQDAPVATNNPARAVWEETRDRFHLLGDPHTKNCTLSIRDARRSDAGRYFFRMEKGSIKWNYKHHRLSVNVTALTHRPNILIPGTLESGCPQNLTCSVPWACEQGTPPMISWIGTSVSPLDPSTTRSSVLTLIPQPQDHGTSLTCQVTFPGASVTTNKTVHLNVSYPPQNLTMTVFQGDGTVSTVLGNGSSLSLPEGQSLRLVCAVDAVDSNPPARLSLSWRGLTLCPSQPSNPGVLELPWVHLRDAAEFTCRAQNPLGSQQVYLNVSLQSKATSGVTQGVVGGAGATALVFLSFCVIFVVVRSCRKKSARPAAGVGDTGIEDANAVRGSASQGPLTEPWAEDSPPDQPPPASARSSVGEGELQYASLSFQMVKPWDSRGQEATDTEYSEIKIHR

As to `O=C(CN1CCC(c2cccc(F)c2)C1)NCc1ccco1` (stereo unspecified), the Percent Effect in assay [1] is -1.81%; in assay [2], 21.1%; in assay [3], 4.1%; in assay [4] it was -1.87%; in assay [5], 6.01%; in assay [6] it was -1.53%. The Percent Effect in assay [7] is 14.4%; in [8], 27.6%; in assay [9], 7.35%; in assay [10], 24.4%; in [11], -8.76%.

In the case of `CN(CC1(O)CCCCC1)C1CCCN(Cc2noc(C3CC3)n2)C1` (stereo unspecified), the Percent Effect in assay [1] was -0.786%; in [2], 26.3%; in assay [3] it was -8.18%; in [4] it was -11.1%; in assay [5], -3.46%; in assay [6] it was -1.08%. Further, the Percent Effect was 10.9% in assay [7]; 10.4% in assay [8]; 4.43% in assay [9]; 13.6% in [10]; -3.04% in assay [11].

In the case of `Cc1cccc(CNC2CCCc3c2cnn3C)c1` (stereo unspecified), the Percent Effect in assay [1] was 2.29%; in assay [2], -5.41%; in assay [3] it was -6.19%; in assay [4], 5.27%; in [5], 5.38%; in [6], 0%. The Percent Effect is 3.6% in [7]; -2.08% in assay [8]; 0.493% in assay [9]; 6.17% in assay [10]; -2% in assay [11].

Take `Cc1csc(CNC(=O)N(C)Cc2cnn(C)c2)n1`: the Percent Effect in assay [1] was -2.05%; in [2], 21.6%; in [3] it was -6.61%; in assay [4], 2.62%; in assay [5], 4.18%; in assay [6], -4.25%. For the same compound, the Percent Effect in assay [7] is 16.5%; in assay [8] it was 12.9%; in assay [9] it was 5.94%; in assay [10], 23.2%; in assay [11], -4.86%.

As to `COc1ccc(CN2CCOC3(CCCN(c4nnc(C)o4)C3)C2)cc1` (stereo unspecified), the Percent Effect in [1] is -4.63%; in assay [2], -2.74%; in assay [3], -4.05%; in assay [4] it was 6.97%; in assay [5], 5.75%; in [6], 2%. Moreover, the Percent Effect in assay [7] is 10.4%; in assay [8], -9.72%; in assay [9], 4.17%; in [10] it was -1.24%; in [11], -4.74%.

With `O=C(C1CCCc2[nH]ncc21)N1CCCC1` (stereo unspecified), the Percent Effect in assay [1] is -2.14%; in assay [2], -2.7%; in [3] it was 2.45%; in assay [4] it was -7.51%; in [5] it was -0.0978%; in assay [6], -1.24%. The Percent Effect in assay [7] was 5.92%; in assay [8], -17.4%; in assay [9], -2.15%; in assay [10] it was -6.17%; in assay [11] it was -2.26%.

Regarding `CC(C)CC(=O)N1CCCn2cnc(CN3CCCC3=O)c2C1`, the Percent Effect is -3.7% in assay [1]; 0% in [2]; -0.875% in assay [3]; -3.33% in [4]; -3.23% in assay [5]; 1.74% in assay [6]. Moreover, the Percent Effect was -0.429% in assay [7]; -1.05% in assay [8]; 2.15% in assay [9]; 6.17% in assay [10]; -0.173% in [11].

For `Cc1nc(C2CCCN2C(=O)c2cc3c(s2)CCCC3)no1` (stereo unspecified), the Percent Effect in assay [1] was -3.05%; in [2], 0%; in [3], 2.69%; in assay [4], 3.43%; in [5], 3.95%; in [6], 4.98%. Moreover, the Percent Effect was 3.51% in [7]; 5.26% in assay [8]; -0.49% in assay [9]; 0% in assay [10]; 5.53% in assay [11].

As to `CCN1CCN(c2ccc(F)cc2C(C)NCc2ccncc2)CC1` (stereo unspecified), the Percent Effect in assay [1] is -5.73%; in assay [2], 0%; in [3], -10.3%; in assay [4], -1.77%; in [5], -2.25%; in [6], -3.72%. Further, the Percent Effect is 9.7% in [7]; 6.08% in assay [8]; 3.23% in [9]; 6.17% in [10]; -0.559% in assay [11].

Turning to `Cc1cc(CN(C)C(=O)c2cccc(N3CCCC3=O)c2)no1`, the Percent Effect in assay [1] is -1.16%; in assay [2] it was 20.2%; in assay [3], -7.29%; in assay [4], -9%; in [5], -4.25%; in [6], -0.76%. The Percent Effect in [7] is 12.2%; in [8], 13.3%; in assay [9], 3.45%; in [10], 16.5%; in assay [11] it was -4.16%.

As to `Cn1ccnc1-c1cccc(NC(=O)NCCCO)c1`, the Percent Effect in assay [1] is -0.628%; in assay [2] it was 6.94%; in [3], -4.42%; in assay [4], 2.52%; in assay [5] it was 0.875%; in [6], 19.4%. Besides, the Percent Effect in [7] was 11.8%; in [8], 15.7%; in assay [9], 5.26%; in assay [10], 7.69%; in assay [11], -4.21%.
